From PubChem
KB-3-1 cytotox: KB-3-1 parental cell cytotoxicity | KB-3-1 viability, CellTiter-Glo ATP luminescence, 72 h | Potency, µM (doses to about 46.1 µM), most hits filed as cytotoxic | hit rate 1.4% among 400,000 | AID 1347075; also: nearly all actives have a fitted effect of over 60% in size
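Multi-concentration cytotoxicity screen in KB-3-1 cells grown in DMEM lacking phenol red with 10% FBS. After 72 h at 37 °C with compound, ATP-dependent luminescence was recorded.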
HT1080NT lethal: kills 2HG-producing HT-1080-NT fibrosarcoma cells; hit rate 1.6% among 360,000; HT-1080-NT fibrosarcoma viability, CellTiter-Glo ATP luminescence, 48 h; Potency, µM (doses to about 46.1 µM), usual class: cytotoxic;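 also: NT is the 2HG producing partner of a matched IDH1 knockdown line; nearly all actives have a fitted effect of over 55% in size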
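Toxicity toward the 2HG-producing NT line was scored as %Activity, normalised to DMSO and no-cell wells, from CellTiter-Glo luminescence after 48 hours' treatment.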
SW480 rerep: inducers of DNA re-replication in SW480 colon cancer cells. hit rate 1.8% among 340,000. SW480 DNA re-replication, Hoechst DNA content imaging, 48 h. Potency, µM (series often up to 46.1 µM), hits mostly activators. AID 624297; also: nearly all actives have a fitted effect of over 55% in size
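First, 250 cells per well were seeded. Next, compound or vehicle (23 nL) was pinned in, plates sat 48 hr at 37 C. Finally Hoechst was added for 40 min before fluorescence scanning.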
KB-V1 cytotox: kills drug-selected multidrug resistant KB-V1 cells. KB-V1 MDR cells viability, CellTiter-Glo, 72 h. hit rate 3.4% among 400,000. Potency, µM (top dose mostly 46.1 µM), usual class: cytotoxic. AID 1347076; also: nearly all actives have a fitted effect of over 60% in size
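Luminescent ATP read-out (CellTiter-Glo, 10 min) measures survival of drug-selected KB-V1 MDR cells after 72 h, 37 degrees C compound exposure. Medium: phenol-red-free DMEM, 10% FBS. Values from fitted concentration-response curves.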
MCF10A rerep: induces DNA re-replication in MCF 10a normal breast cells; MCF 10A DNA re-replication, Hoechst nuclear intensity, 48 h; Potency, µM (highest dose often 46.1 µM), hits mostly activators; hit rate 2.9% among 350,000; also: nearly all actives have a fitted effect of over 50% in size
HT1080 IDH1KD tx: toxicity to HT-1080 IDH1 knockdown cells (counter line) | AID 686971 | hit rate 2% among 360,000 | HT-1080 IDH1 knockdown viability, ATP luminescence, 48 h | Potency, µM (titrated, usually from 46.1 µM), actives largely listed as cytotoxic
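Assay cells: HT-1080 with IDH1 knockdown, 750 per well, RPMI/5% FBS. Exposure: 48 h at 37 °C following 2 h pre-incubation. Read: CellTiter-Glo luminescence; fitted concentration-response, curve class assigned.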
Hits are given with their value; – = inactive; ? = inconclusive; · = no result shown; [ ] = remark or other dose. Only some compounds are listed: those with a hit (about 7.9% of all), similar ones and a draw of the others. Calls follow the shape of the dose curve; as a rule, active = well fitted curve in the direction sought with a large enough effect; inconclusive = small, poorly fitted or top-dose-only effect, or another doubt; inactive = no such curve, though single readings can be large; an effect the other way counts as inactive or inconclusive.

SMILES | KB-3-1 cytotox | HT1080NT lethal | SW480 rerep | KB-V1 cytotox | MCF10A rerep | HT1080 IDH1KD tx
CC(C)c1ccc(NC(=O)[C@H](NC(=O)[C@@H]2Cc3ccccc3CN2)c2ccccc2)cc1 | – | ? | ? | – | 21µM | ?
Cc1ccc([C@H]2C[C@@H](n3cc(-c4ccc(F)cc4)nn3)[C@H](O)CN2C(=O)C2CCCCC2)cc1 | ? | – | · | 9.2µM | · | –
CC(C)C[C@@H]1NC(=O)[C@H](Cc2ccccc2)N(C)C(=O)[C@H](C)NC(=O)c2ccccc2NC(=O)[C@H](Cc2ccc(O)cc2)N(C)C1=O | – | – | – | – | – | –
Cc1nc(NC(=O)c2ccc(-c3cc4ccccc4oc3=O)cc2)ccc1Br | – | – | – | – | – | –
COc1c2c(c(OC)c3c1c(=O)c1ccccc1n3C)OCO2 | – | – | ? | ? | – | –
COc1cc([N+](=O)[O-])cc(/C=N/N(CCC#N)C(C)=O)c1O | – | ? | 5.8µM | – | ? | ?
CCSc1nnc(NC(=O)CSc2nnc(Cc3cccn3C)n2CCc2ccccc2)s1 | – | – | – | 8.2µM | – | –
Cc1cc(C(=O)N/N=C2\CC(=O)c3ccccc32)c(C)n1-c1ccc(F)cc1 | – | – | 16µM | – | – | –
COc1ccc(NC(=O)c2cccc(F)c2)cc1Cl | – | – | – | – | – | –
CCS(=O)(=O)c1ncc(Cl)c(C(=O)Nc2ccc(S(=O)(=O)N3CCCC(C)C3)cc2)n1 (stereo not given) | 3.66µM | 2.59µM | 7.31µM | 5.8µM | 2.59µM | 4.61µM
CC(=O)C(N=Nc1ccccc1)(Sc1nnc(-c2ccccc2)n1-c1ccccc1)C(=O)Nc1ccccc1 (stereo not given) | – | – | – | – | – | –
COc1ccccc1N1C(=O)c2ccc(C(=O)Nc3ccc(F)cc3)cc2C1=O | – | – | – | – | – | –
O=C(c1ccc(Br)s1)N1CCN(c2ccccn2)CC1 | – | – | – | ? | – | –
COc1ccc(CNCCC(c2ccccc2)c2ccc3c(c2)OCO3)cc1 (stereo not given) | ? | ? | ? | ? | 18µM | ?
COc1ccccc1CNC(=O)C1CCN(S(=O)(=O)c2c(C)noc2C)CC1 | – | – | – | – | – | –
C/C(=N\O)c1ccc2c3c([nH]c2c1)CCCC3 | 8.2µM | – | – | – | ? | –
Cc1ccccc1NC(=O)CSc1cn[nH]n1 | – | – | – | – | ? | –
Cc1cc(C)c(-c2cc(NC(=O)COC(=O)c3ccc(NC(=O)CC#N)cc3)n(-c3ccccc3)n2)cc1C | – | – | – | ? | – | –
S=C(Nc1ccc(Oc2ccccc2)cc1)NC1CCCCCC1 | ? | ? | – | ? | 15µM | ?
Cc1onc(-c2c(Cl)cccc2Cl)c1C(=O)N/N=C(\N)COc1ccc(Cl)cc1 | 4.1µM | ? | – | – | ? | ?
Cn1cnnc1SC/C(O)=C(\C#N)c1nc2ccccc2[nH]1 | – | – | – | – | – | –
C[C@@H](C(=O)Nc1ccc(SC(F)F)cc1)N1C(=O)C2CCCCC2C1=O (stereo not given in full) | – | – | – | – | – | –
CCCn1c(=O)c(C(=O)NCCc2ccccc2)c(O)c2ccccc21 | ? | – | – | ? | – | –
O=C(Nc1ccc(Cl)c([N+](=O)[O-])c1)C(Sc1ccccc1)c1ccccc1 (stereo not given) | 26µM | ? | – | ? | ? | 21µM
Cc1ccc(-c2noc(CCC(=O)NCCN3CCOCC3)n2)cc1 | – | – | – | – | – | –
SMILES | KB-3-1 cytotox | HT1080NT lethal | SW480 rerep | KB-V1 cytotox | MCF10A rerep | HT1080 IDH1KD tx
CCNc1ccc(C(=O)OCC(=O)NCc2ccccc2Cl)cc1[N+](=O)[O-] | – | – | – | – | ? | –
N#C/C(=C/c1ccc(Sc2nc3ccccc3[nH]2)o1)c1ccccc1F | – | ? | ? | 3.66µM | – | ?
CCOC(=O)N1CCC(NC(=O)c2cccnc2SC)CC1 | – | – | –[9.22 µM] | – | – | –
Cc1cccc(C(=O)NC2=NCCS2)c1 | – | – | 6.51µM | – | ? | –
CC1CCN(CC(=O)N2CCCc3c2c(=O)oc2ccc(OCc4ccccc4)cc32)CC1 | ? | ? | ? | ? | 11µM | ?
CCOCCc1nn2c(=O)cc(CSCC(=O)Nc3ccc(OC)cc3)nc2s1 | – | – | – | – | – | –
Cc1ccc(-n2c(C)cc(/C=C3/SC(=O)N(CC(=O)N4CCOCC4)C3=O)c2C)nc1 | – | – | 18µM | – | – | –
C=CCn1c(SCC(=O)Nc2cccnc2Cl)nnc1-c1ccc(Cl)cc1 | – | – | – | 5.2µM | – | –
COc1ccc(Cl)cc1C(=O)Nc1ccncc1 | – | – | – | – | – | –
C=C(C)COc1ccc(-c2ncncc2-c2ccc(Br)cc2)c(O)c1 | – | ? | – | – | ? | –
CC1CCN(C(=O)COC(=O)c2ccc([N+](=O)[O-])o2)CC1 | – | – | 21µM | ? | – | –
Cc1cccc(NC(=O)c2ccccc2SCc2ccc(F)cc2)n1 | – | – | – | 21µM | – | –
CC(NC(=O)c1ccc(F)cc1)C(=O)NC1=NCCS1 (stereo not given) | – | – | 6.51µM | – | – | –
O=C(NC1CCCCC1)C(c1ccc(C(F)(F)F)cc1)n1c(=O)c(-c2ccco2)nc2ccccc21 (stereo not given) | – | – | · | – | · | –
COc1cccc(OC)c1NC(=O)CN1CCN(C)CC1 | – | – | ? | – | ? | –
CCC(=O)N=c1sc2cc([N+](=O)[O-])ccc2n1CCOC | – | – | – | – | – | –
CCOc1ccc2c(c1)C(C)=CC(C)(C)N2S(=O)(=O)c1ccc(C)cc1 | 2.1µM | 1.3µM | 13µM | 5.8µM | – | 1.8µM
N#Cc1c(NC(=O)CSc2ccccn2)oc(-c2ccccc2)c1-c1ccccc1 | – | – | – | – | 21µM | –
COc1ccc(-c2n[nH]c(=S)n2Cc2ccccc2)cc1 | – | – | – | – | – | –
O=C1c2ccccc2C(O)(c2ccccc2)N1c1ccncc1 (stereo not given) | – | – | – | – | – | –
Cc1noc(C)c1CSCC(=O)N(C)CC(=O)Nc1ccc(Cl)c(Cl)c1 | – | – | – | 5.8µM | – | –
